The values that follow come from the supplement of paper PMC6411743.

Compound in the assay: Nc1nc2c(ncn2[C@@H]2O[C@H](COP(=O)(O)OP(=O)(O)OP(=O)(O)O)[C@@H](O)[C@H]2O)c(=O)[nH]1 [guanosine triphosphate]
Briefly: NP40-soluble protein abundance relative to vehicle (solubility fold change) (ratio); higher = more soluble protein in presence of GTP. As to the method:
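Solubility proteome profiling in Jurkat crude lysate. Lysate was treated with Mg-GTP (0.1-10 mM) for 10 min at room temperature and 3 min at 37 °C, then solubilised with 0.8% NP40 and benzonase, followed by ultracentrifugation. Proteins were quantified by TMT10 LC-MS/MS; the value is the NP40-soluble abundance relative to the NP40-processed vehicle, from 3 independent experiments.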

± gives the standard deviation of the averaged measurements. The full data set covers some 5,400 targets. This sample favours those with the largest changes.

Chain of UniProt P54577 (P54577 whole entry): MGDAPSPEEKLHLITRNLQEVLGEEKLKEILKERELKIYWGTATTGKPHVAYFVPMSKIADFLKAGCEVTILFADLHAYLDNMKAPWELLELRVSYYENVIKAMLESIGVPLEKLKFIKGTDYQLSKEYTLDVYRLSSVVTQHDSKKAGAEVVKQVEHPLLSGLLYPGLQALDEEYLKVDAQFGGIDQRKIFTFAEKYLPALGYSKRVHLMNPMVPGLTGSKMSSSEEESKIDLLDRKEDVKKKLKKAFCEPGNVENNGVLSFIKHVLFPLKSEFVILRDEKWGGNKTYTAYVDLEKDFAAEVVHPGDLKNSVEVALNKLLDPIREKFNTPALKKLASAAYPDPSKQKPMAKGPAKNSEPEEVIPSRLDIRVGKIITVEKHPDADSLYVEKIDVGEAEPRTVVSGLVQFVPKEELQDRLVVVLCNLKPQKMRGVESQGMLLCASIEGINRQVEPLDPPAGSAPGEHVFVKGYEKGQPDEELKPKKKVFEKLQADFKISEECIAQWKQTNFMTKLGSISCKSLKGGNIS
Chain of UniProt P41091 (P41091 whole entry): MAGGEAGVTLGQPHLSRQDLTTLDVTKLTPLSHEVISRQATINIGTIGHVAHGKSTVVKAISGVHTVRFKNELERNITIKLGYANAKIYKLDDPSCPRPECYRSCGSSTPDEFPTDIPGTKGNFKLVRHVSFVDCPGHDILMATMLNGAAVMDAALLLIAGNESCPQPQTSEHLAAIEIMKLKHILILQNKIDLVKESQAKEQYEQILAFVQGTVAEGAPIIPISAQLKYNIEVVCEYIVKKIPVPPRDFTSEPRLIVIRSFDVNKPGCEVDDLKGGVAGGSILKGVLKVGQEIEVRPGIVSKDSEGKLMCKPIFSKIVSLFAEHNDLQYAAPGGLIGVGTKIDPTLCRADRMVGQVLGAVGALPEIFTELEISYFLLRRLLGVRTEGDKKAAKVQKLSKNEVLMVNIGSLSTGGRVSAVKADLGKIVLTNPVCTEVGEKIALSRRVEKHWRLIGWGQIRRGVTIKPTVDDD
Chain of UniProt P51114 (P51114 whole entry): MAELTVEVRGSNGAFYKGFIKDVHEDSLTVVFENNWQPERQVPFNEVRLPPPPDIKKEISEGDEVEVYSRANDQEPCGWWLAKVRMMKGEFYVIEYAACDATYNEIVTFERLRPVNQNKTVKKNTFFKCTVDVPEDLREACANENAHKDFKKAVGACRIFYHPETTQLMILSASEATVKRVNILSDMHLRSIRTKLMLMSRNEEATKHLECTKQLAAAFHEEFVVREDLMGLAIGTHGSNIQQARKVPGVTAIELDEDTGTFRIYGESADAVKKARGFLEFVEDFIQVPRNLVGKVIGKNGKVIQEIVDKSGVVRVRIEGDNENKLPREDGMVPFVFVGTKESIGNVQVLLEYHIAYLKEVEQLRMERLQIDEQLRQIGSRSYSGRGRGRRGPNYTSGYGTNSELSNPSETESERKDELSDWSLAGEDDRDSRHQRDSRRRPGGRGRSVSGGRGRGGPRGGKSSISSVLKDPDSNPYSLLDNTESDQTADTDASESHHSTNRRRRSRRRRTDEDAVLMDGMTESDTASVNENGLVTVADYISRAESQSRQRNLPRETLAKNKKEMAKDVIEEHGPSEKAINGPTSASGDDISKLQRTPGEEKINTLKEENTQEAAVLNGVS
Chain of UniProt P30622 (P30622 whole entry): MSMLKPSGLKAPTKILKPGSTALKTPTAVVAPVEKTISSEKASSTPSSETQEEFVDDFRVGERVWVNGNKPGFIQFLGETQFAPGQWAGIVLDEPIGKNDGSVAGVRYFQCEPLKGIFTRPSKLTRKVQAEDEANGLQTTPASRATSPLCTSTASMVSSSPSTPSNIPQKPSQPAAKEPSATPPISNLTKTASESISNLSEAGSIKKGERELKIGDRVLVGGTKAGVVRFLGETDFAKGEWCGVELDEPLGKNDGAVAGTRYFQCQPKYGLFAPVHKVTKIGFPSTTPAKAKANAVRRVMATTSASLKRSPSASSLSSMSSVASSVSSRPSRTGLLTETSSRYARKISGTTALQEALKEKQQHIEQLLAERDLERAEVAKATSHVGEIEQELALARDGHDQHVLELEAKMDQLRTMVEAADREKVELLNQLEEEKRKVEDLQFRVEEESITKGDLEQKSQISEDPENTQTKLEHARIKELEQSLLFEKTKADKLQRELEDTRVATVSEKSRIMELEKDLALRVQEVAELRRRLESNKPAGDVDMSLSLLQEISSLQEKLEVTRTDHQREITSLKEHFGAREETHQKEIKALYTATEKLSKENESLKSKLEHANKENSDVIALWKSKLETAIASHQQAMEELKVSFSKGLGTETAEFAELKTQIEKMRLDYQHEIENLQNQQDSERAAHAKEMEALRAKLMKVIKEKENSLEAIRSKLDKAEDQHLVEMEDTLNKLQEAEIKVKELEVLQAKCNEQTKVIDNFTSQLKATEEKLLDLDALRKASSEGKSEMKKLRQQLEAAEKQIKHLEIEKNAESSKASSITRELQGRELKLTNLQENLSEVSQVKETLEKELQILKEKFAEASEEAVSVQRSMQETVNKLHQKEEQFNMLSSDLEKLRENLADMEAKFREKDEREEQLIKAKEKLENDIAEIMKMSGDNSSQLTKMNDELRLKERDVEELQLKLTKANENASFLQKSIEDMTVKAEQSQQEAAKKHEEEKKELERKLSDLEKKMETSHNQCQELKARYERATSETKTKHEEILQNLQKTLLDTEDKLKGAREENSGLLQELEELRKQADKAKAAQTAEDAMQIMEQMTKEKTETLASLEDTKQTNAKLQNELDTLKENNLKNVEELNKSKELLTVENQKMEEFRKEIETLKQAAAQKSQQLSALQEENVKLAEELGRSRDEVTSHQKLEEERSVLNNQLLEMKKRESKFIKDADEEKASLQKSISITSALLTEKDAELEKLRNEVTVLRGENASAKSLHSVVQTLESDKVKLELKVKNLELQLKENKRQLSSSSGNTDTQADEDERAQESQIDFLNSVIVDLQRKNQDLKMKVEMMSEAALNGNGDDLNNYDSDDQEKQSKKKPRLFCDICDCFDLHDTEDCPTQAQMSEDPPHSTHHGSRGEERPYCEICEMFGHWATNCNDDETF
Chain of UniProt P11216 (P11216 whole entry): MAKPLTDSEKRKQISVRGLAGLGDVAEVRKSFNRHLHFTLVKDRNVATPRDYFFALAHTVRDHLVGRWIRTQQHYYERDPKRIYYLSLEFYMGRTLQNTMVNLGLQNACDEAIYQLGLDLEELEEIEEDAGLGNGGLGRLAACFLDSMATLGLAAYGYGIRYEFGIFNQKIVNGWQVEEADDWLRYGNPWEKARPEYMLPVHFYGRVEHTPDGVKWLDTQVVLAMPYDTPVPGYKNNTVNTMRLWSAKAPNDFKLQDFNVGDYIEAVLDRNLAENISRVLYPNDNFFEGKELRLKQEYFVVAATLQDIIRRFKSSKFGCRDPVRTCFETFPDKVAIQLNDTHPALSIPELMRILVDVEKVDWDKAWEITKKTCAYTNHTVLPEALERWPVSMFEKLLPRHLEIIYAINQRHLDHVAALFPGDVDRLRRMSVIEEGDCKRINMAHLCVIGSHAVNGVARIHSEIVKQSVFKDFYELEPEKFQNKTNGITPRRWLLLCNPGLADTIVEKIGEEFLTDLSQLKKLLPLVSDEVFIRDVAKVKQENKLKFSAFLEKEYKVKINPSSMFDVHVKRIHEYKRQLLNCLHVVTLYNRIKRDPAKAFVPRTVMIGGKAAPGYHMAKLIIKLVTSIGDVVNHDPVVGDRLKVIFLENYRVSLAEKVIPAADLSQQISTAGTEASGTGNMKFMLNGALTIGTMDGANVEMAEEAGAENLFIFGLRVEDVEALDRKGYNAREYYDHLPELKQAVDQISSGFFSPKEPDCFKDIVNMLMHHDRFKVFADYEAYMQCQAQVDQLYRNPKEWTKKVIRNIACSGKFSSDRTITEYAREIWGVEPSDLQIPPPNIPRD

Consider FXR1 (UniProt P51114), for which the NP40-soluble protein abundance stood at 1.13 ± 0.11 (concentration: 0.1mM); 1.23 ± 0.075 (concentration: 0.5mM); 1.31 ± 0.042 (concentration: 1mM); 1.54 ± 0.07 (concentration: 2mM); 1.885 ± 0.0094 (concentration: 4mM); 2.02 ± 0.03 (concentration: 6mM). The NP40-soluble protein abundance came to 2.16 ± 0.091 (concentration: 8mM) and 2.28 ± 0.13 (concentration: 10mM).
On to EIF2S3 (UniProt P41091), for which the NP40-soluble protein abundance by setting is: (concentration: 0.1mM) 1.02 ± 0.024; (concentration: 0.5mM) 1.05 ± 0.045; (concentration: 1mM) 0.967 ± 0.015; (concentration: 2mM) 0.98 ± 0.071; (concentration: 4mM) 0.981 ± 0.04; (concentration: 6mM) 0.995 ± 0.038. For the same target, the NP40-soluble protein abundance runs as follows: (concentration: 8mM) 0.956 ± 0.025; (concentration: 10mM) 0.931 ± 0.065.
Regarding UniProt P30622|P30622-1, the NP40-soluble protein abundance was determined as 0.996 ± 0.068 (concentration: 0.1mM); 1 ± 0.086 (concentration: 0.5mM); 1.01 ± 0.08 (concentration: 1mM); 0.97 ± 0.11 (concentration: 2mM); 0.953 ± 0.076 (concentration: 4mM); 0.954 ± 0.069 (concentration: 6mM). Moreover, the NP40-soluble protein abundance runs as follows: (concentration: 8mM) 1 ± 0.088; (concentration: 10mM) 1.01 ± 0.11.
Regarding PYGB (UniProt P11216), the NP40-soluble protein abundance (concentration: 0.1mM) stood at 1.11 ± 0.12; the NP40-soluble protein abundance (concentration: 0.5mM) stood at 1.19 ± 0.21; the NP40-soluble protein abundance (concentration: 1mM) was found to be 1.2 ± 0.28; the NP40-soluble protein abundance (concentration: 2mM) came out at 1.45 ± 0.5; the NP40-soluble protein abundance (concentration: 4mM) came to 1.71 ± 0.63; the NP40-soluble protein abundance (concentration: 6mM) came out at 1.78 ± 0.69. The NP40-soluble protein abundance runs as follows: (concentration: 8mM) 1.75 ± 0.61; (concentration: 10mM) 1.79 ± 0.67.
Take YARS (UniProt P54577): the NP40-soluble protein abundance (concentration: 0.1mM) came to 0.952 ± 0.037; the NP40-soluble protein abundance (concentration: 0.5mM) amounted to 0.969 ± 0.029; the NP40-soluble protein abundance (concentration: 1mM) is 0.92 ± 0.042; the NP40-soluble protein abundance (concentration: 2mM) came to 0.878 ± 0.048; the NP40-soluble protein abundance (concentration: 4mM) is 0.864 ± 0.061; the NP40-soluble protein abundance (concentration: 6mM) came out at 0.874 ± 0.048. The NP40-soluble protein abundance (concentration: 8mM) was 0.872 ± 0.043 and the NP40-soluble protein abundance (concentration: 10mM) amounted to 0.849 ± 0.066.
